Pf growth 48h – Primary qHTS for delayed death inhibitors of the malarial parasite plastid, 48 hour incubation; P. falciparum luciferase growth in erythrocytes, 48 h; Potency, µM (series often up to 28.7 µM), for inactives: at the highest dose activity change, negative = inhibition, usual class: inhibitors; actives 5.9% (n = 310,000); AID 504832, 2011; note: potency is the fitted concentration of half-maximal effect
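Parasite viability was followed by luminescence of a genomically integrated firefly luciferase. Cultures held 0.1% parasitemia at 2% hematocrit (final), incubated under 5% CO2 at 37 C.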
Giardia FBPA inh – qHTS Assay for Inhibitors of Fructose-1,6-bisphosphate Aldolase from Giardia Lamblia; A8B2U2; purified Giardia FBPA; Potency, µM (doses to about 59.6 µM), for inactives: at the top dose activity, negative = inhibition, usual class: inhibitors; actives 0.71% (n = 290,000); note: potency is the fitted concentration of half-maximal effect; nearly all actives have a fitted effect of over 55% in size
Target sequence (A8B2U2 whole entry, looked up): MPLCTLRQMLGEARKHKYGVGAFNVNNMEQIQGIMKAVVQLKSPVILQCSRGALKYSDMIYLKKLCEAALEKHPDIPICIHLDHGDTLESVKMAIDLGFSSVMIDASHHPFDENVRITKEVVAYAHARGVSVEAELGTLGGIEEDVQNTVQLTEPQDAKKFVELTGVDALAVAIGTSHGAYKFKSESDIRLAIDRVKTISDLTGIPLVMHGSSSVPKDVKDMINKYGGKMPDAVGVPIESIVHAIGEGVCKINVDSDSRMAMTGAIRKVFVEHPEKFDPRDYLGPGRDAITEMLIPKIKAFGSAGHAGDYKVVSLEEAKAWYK
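40 nM FBPA preincubated 10 min at RT with compound (up to 57.5 uM final), then substrate plus GAPDH/TPI/NAD/arsenate coupling and diaphorase/resazurin added. Fluorescence read after 20 min at RT, 525/598 nm.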
Pf growth 96h – Primary qHTS for delayed death inhibitors of the malarial parasite plastid, 96 hour incubation. P. falciparum luciferase reporter growth, 96 h. Potency, µM (highest dose often 28.7 µM), for the others: top-dose activity change, negative = inhibition, usual class: inhibitors. actives 6.9% (n = 320,000); note: potency is the fitted concentration of half-maximal effect
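Luminescence readout: decreased luciferase signal marks inhibited growth of reporter-expressing P. falciparum in infected red cells (2% hematocrit, 0.05% parasitemia final), exposed to compound two generations (96 h, 37 C, 5% CO2).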
HCMV inh – qHTS Assay for inhibitors of the human cytomegalovirus (HCMV) | activity change, negative = inhibition, % at 57.5 µM | HFF cells, HCMV-luciferase reporter, 72 h; active compounds read low | actives 4.5% (n = 410,000); in the data active = activity change below about -60%; inconclusive = no clear call, values can overlap the other calls; inactive = above about -39%
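HFF cells seeded 16 h at 37C, treated with compounds, infected with luciferase-reporter HCMV at MOI 1 PFU/cell; luciferase read at 72 h post infection, normalized to buffer-only and Salinomycin controls.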
Sm TGR block – qHTS Assay for the Inhibitors of Schistosoma Mansoni Peroxiredoxins; Schistosoma mansoni thioredoxin glutathione reductase (TGR), Q962Y6; purified TGR, DTNB reduction, TNB absorbance 405 nm; Potency, µM (top dose mostly 114 µM), without a hit: at the top dose activity change, negative = inhibition, hits mostly inhibitors; actives 3% (n = 360,000); AID 485364, 2010; note: potency is the fitted concentration of half-maximal effect; nearly all actives have a fitted effect of over 60% in size
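TGR 20 nM + NADPH 100 uM (dispensed conc.), cpd preinc 15 min RT; start with NADPH (500 uM addition) then DTNB (15 mM addition). Kinetic TNB absorbance, 405 nm filter. Four-parameter Hill fit across titration.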
* marks the source's active call; other numbers are inactive results; ? = inconclusive; . = no result shown; [ ] = another dose, or the depositor's remark. In the library only some 14% were active in any assay of this set; here they are far more common. Unless noted, calls come from the whole dose curve; as a rule, active = well fitted curve in the direction sought with a large enough effect; inconclusive = small, poorly fitted or top-dose-only effect, or another doubt; inactive = no such curve, though single readings can be large; an effect the other way counts as inactive or inconclusive. % is set by controls: 0 for no effect and ±100 for the full control effect.

SMILES	Pf growth 48h	Giardia FBPA inh	Pf growth 96h	HCMV inh	Sm TGR block
Cc1ccc(NC(=O)c2ccccc2)cc1	104%	2%	3%	125	-25%
CC(=O)c1ccc(NC(=O)CN(C)S(=O)(=O)c2cccc3nsnc23)cc1	.	.	.	2	-2%
COc1ccccc1OCC(=O)NCCNC(=O)COc1ccccc1OC	?	7%	2.3µM*	-16	-4%
CCC(=O)N1CCc2cc(S(=O)(=O)N3CCN(c4cc(Cl)ccc4C)CC3)ccc21	-15%	.	5.2µM*	-19	-2%
COc1ccc(OC)c(NC(=O)CC2C(=O)NCCN2C(=O)c2ccccc2)c1 (centres undefined)	19%	11%	?	11	3%
COCCN(C)C(=O)CC1C(=O)NCCN1CC(c1ccccc1)c1ccccc1 (centres undefined)	-4%	-15%	?	-27	26%
COC(=O)C1=C(C)N(Cc2ccccc2)C(=NCc2cccc(C(F)(F)F)c2)N[C@H]1c1cccc(F)c1	6.6µM*	4%	?	-98*	27%
CCC(C)NC(=S)Nc1ccc(C(=O)OC)cc1 (centres undefined)	34%	0%	?	-85*	9%
CN(C)c1nc(NC(C)(C)C)nc(SCC(=O)Nc2ccccc2)n1	15µM*	-11%	-4%	-37	-29%
CC(/C=N/NC(=O)CSc1nc(C)cc(C)n1)=C\c1ccccc1	7%	2%	?	33	-9%
CC(C)c1nnc(NC(=O)c2c(O)c3cccc4c3n(c2=O)CCC4)s1	?	6%	?	-96*	11%
NC(=O)c1cccc(-c2cc(Nc3ccc(OC(F)(F)F)cc3)ncn2)c1	13µM*	-9%	15µM*	?	2%
COc1ccc(S[C@]2(C(=O)N3CCCC3)CC(=O)N(c3ccc4ccccc4c3)[C@@H]2c2ccc(OC)cc2)cc1	.	.	.	22	.
O=C1/C(=C/c2ccccc2F)SC(=S)N1CCC(=O)N1CCCCC1CCO (centres undefined)	?	.	?	-84*	-6%
CCOc1ccc(NC(=S)N(CCCN2CCOCC2)Cc2cn(C)c3ccccc23)cc1	?	2%	?	-92*	-4%
Cc1cc(C)n(-c2ccc(C(=O)Nc3cccc([N+](=O)[O-])c3)cc2)n1	-17%	0%	-26%	?	2%
COC(=O)C1=C(C)N(Cc2ccc(C(F)(F)F)cc2)C(=NCc2ccccc2)NC1c1ccccc1 (centres undefined)	.	.	.	-92*	.
C=CC[N+]1(C)CC[C@]23c4c5ccc(O)c4O[C@H]2C(=O)CC[C@@]3(O)[C@H]1C5 (some centres undefined)	-22%	.	-17%	35	50µM*
O=C(NC1CCCC1)C1C2C=CC3(CN(Cc4cccs4)C(=O)C13)O2 (centres undefined)	11%	0%	2%	-22	-4%
Cc1ccc(C(NC(=O)NC(C)c2ccccc2)C(Cl)(Cl)Cl)cc1F (centres undefined)	4.1µM*	-5%	?	-100*	-4%
COC(=O)C(C(C)=O)C1=C/C(=N\S(=O)(=O)c2ccc(C)cc2)c2ccccc2C1=O (centres undefined)	.	13µM*	?	.	28µM*
O=S(=O)(NCCc1ccccc1)c1cccc(S(=O)(=O)N2CCOCC2)c1	7%	4%	.	20	35µM*
COc1ccccc1-c1nn(-c2ccccc2)cc1C(=O)NCC(c1ccco1)N1CCCC1 (centres undefined)	?	.	15µM*	-1	-7%
Cc1cc(C)c2c(c1)NC(c1cc3c(cc1Br)OCO3)C1CC=CC21 (centres undefined)	13µM*	1%	-19%	6	5%
Cn1cnnc1SC1c2cccc3cccc(c23)C1NS(=O)(=O)c1ccccc1 (centres undefined)	-10%	23%	7%	16	0%
CCOC(=O)N1CCC(NC(=O)c2cccn3c(=O)c4cc(Br)ccc4nc23)CC1	2.6µM*	-5%	59%	24	0%
COc1ccc(N2CCN(C(=O)CSc3nc4ccccc4c(=O)[nH]3)CC2)cc1	-13%	-11%	-18%	27	-6%
Cc1cc(Oc2c(C(F)(F)F)oc3c(CN4CCC(C)CC4)c(O)ccc3c2=O)cc(C)c1Cl	.	.	.	9	7%
Cn1cc(CN(CCCN2CCOCC2)C(=S)Nc2cccc(Cl)c2)c2ccccc21	0%	0%	?	-78*	0%
Cn1c(=O)c([N+](=O)[O-])c(-n2cnc3ccccc32)c2ccccc21	0%	-3%	0%	-1	16µM*

High-throughput results (PubChem BioAssay)
